# Source: PubChem (National Center for Advancing Translational Sciences (NCATS))
# HTT cytoprotect = cytoprotection in Huntington HTT-Q103 PC12 cell model | PC12 HTT-Q103 induced, cytoprotection, ATP luminescence, 40 h | Potency, µM (series often up to 56.4 µM), for inactives: cytoprotection (ATP increase), usual class: activators | 230,000 tested, 0.14% active | AID 1471; further: % of control where 0% means no effect; nearly all actives have a fitted effect of over 45% in size
#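 Compounds added alongside 100 nM tebufenozide, which induces toxic Q103 huntingtin exon 1-GFP in stable PC12 cells; surviving cells quantified by luminescent ATP measurement. Medium: phenol red-free DMEM, 5% equine and 5% calf serum.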
# HttQ103 aggreg = inhibitors of mutant huntingtin aggregate formation in PC12 cells | PC12 HttQ103-GFP aggregates, Acumen cytometry, 40 h | Potency, µM (top dose mostly 46.1 µM), without a hit: top-dose activity change, negative = inhibition, actives largely listed as inhibitors | 220,000 tested, 1.1% active | AID 1688; further: on the % scale 0 is the no-effect control and ±100 the full control effect; nearly all actives have a fitted effect of over 60% in size
#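 Quantitative HTS on tebufenozide-induced (100 nM) PC12 cells stably expressing polyQ103 Huntingtin exon 1–GFP. Reduction of bright GFP aggregates, detected by laser scanning cytometry after lysis, identified actives across the titration.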
# NPSR antagonist = blocks cAMP signaling of the human neuropeptide S receptor; Potency, µM (titrated, usually from 38.3 µM), for inactives: at the highest dose activity change, negative = inhibition, hits mostly inhibitors; AID 1461; Q6W5P4; CHO-NPSR cells, cAMP TR-FRET, antagonist mode; 220,000 tested, 1% active; further: on the % scale 0 is the no-effect control and ±100 the full control effect; nearly all actives have a fitted effect of over 50% in size
# Target sequence (Q6W5P4 whole entry, looked up): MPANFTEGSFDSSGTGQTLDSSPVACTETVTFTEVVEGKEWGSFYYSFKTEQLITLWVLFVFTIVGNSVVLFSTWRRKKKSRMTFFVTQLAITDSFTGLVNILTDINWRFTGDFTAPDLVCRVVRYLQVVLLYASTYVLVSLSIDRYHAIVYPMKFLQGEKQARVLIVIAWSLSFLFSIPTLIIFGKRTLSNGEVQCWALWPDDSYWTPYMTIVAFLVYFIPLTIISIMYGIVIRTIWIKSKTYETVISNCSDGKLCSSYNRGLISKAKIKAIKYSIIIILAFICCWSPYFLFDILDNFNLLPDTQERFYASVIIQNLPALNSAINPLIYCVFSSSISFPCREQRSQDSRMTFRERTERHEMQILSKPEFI
# IMPase Li cell = IMPase inhibition in cells with lithium potentiation; CHO-M1 cells, IP1 TR-FRET (IP-One), carbachol + lithium; Potency, µM (titrated, usually from 59.4 µM), without a hit: at the top dose activity, negative = IMPase inhibition, usual class: inhibitors; 210,000 tested, 0.35% active;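 further: IP1 builds up when IMPase is blocked and the TR-FRET signal falls; plate controls were basal vehicle for no effect and high inhibitor control for full effect; nearly all actives have a fitted effect of over 50% in size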
#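 Readout is a homogeneous TR-FRET IP1 immunoassay (Ex 320, Em 665 and 620), where raised cytosolic IP1 lowers signal. Cells were CHO-M1 treated 30 min at 37C with test compounds plus a little lithium; AC50 values came from Hill-equation fitting.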
# ERK EGF block = EGF-driven ERK pathway inhibition | 130,000 tested, 0.41% active | HEK293-V1b, EGF-stimulated phospho-ERK AlphaScreen | Potency, µM (titrated, usually from 11.5 µM), inactives show at the highest dose activity change, negative = inhibition, actives largely listed as inhibitors | AID 1454;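 further: plate controls were stimulated vehicle wells for no effect and unstimulated vehicle basal for full effect; nearly all actives have a fitted effect of over 55% in size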
#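 HEK293 cells stably expressing V1b receptor, serum-reduced (1% FBS) overnight, pretreated 30 min with compound, then stimulated 5 min with 25 nM EGF; phospho-ERK detected by AlphaScreen SureFire. AC50 from Hill fits, normalized to DMSO and EGF.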
# Numbers without * were called inactive; ? = inconclusive; nt = no result shown; [ ] = dose if it differs, or a comment. Rows were chosen to be rich in hits. Some 1.9% of all compounds tested hit in one or more screens of this group. The call rests on the fitted dose curve; in most records, active means well fitted curve in the direction sought with a large enough effect; inconclusive means small, poorly fitted or top-dose-only effect, or another doubt; inactive means no such curve, though single readings can be large; an effect the other way counts as inactive or inconclusive. Potency means the concentration at half of the fitted maximal effect.
SMILES,HTT cytoprotect,HttQ103 aggreg,NPSR antagonist,IMPase Li cell,ERK EGF block
O=c1c2[nH]c3ccc(Br)cc3c2ncn1CCCn1ccnc1,5%,-10%,-4%[46.1 µM],5.6µM*,nt
COc1c(O)c(O)cc2c1oc1c3cc(C)ccc3oc(=O)c21,-41%,nt,nt,-1%,4%
CCN(CCO)C[C@H]1CCC[C@H]2CCCC[C@@H]21,4%[10 µM],nt,nt,17%,nt
CCc1cc(-c2[nH]ncc2-c2ccc3c(c2)OCO3)c(O)cc1O,-24%,11µM*,-10%[46.1 µM],24%[38.3 µM],-8%[57.5 µM]
CC1(C)CC(N2CCCC2)=CC(=[N+]2CCCCCC2)C1,-65%,2µM*,13%,14%,5%
O=C(NCCCCCCNC(=O)ON=C1CCCCC1)ON=C1CCCCC1,?,nt,nt,0%,nt
Cc1ccc2c(c1)N(CC(=O)NCC1COc3ccccc3O1)C(=O)CO2 (centres undefined),-3%,nt,nt,nt,nt
CCC(C)c1ccc(O)c(NC(=O)c2cccnc2)c1 (centres undefined),-6%,-23%,-17%[46.1 µM],10µM*,nt
Cc1cc2c3c(c1)C(C)(c1ccccc1)CC(C)(C)N3C(=O)C21C(C#N)=C(N)OC2=C1C(=O)CC(C)(C)C2 (centres undefined),8%,-7%[9.22 µM],10µM*,-2%[38.3 µM],nt
Cc1ccc2nsnc2c1NS(=O)(=O)c1c(C)ccc2nsnc12,-12%,-5%,-9%[46.1 µM],-1%[38.3 µM],nt
Cc1ccc(NC(=O)Cc2nnc(SCC(=O)Nc3ccccc3)n2C)cc1,nt,0.18µM*,12%,-7%,-1%
CCOC(=O)N1CCc2c(sc(NC(=O)c3ccc(Cl)s3)c2C(N)=O)C1,-4%,12%,2.5µM*,10%,-4%
N#Cc1cnn2c(N)c(-c3ccc(Cl)cc3)cnc12,-28%,-3%,-13%,11µM*,6%
O=C(Nc1ccc(N2CCN(C(=O)c3cccs3)CC2)c(Cl)c1)c1ccco1,-1%[10 µM],-26%,-24%[46.1 µM],26%[38.3 µM],nt
O=C(NCc1ccco1)c1c2c(nc3ccccc13)CCC2,-5%,3%,-11%[46.1 µM],-8%[38.3 µM],nt
CCOc1cccc(C2C(C(=O)c3ccc(C)o3)=C(O)C(=O)N2Cc2ccncc2)c1 (centres undefined),-14%[10 µM],11%,11%[46.1 µM],10µM*,nt
COCCN(CCOC)c1nc(C)nc2c1nc(-c1ccccc1)n2CC1CCN(C)CC1,8%,nt,nt,6%,4%
CN(C)c1cc[n+](CC(=O)Nc2c(Cl)cc(Cl)cc2Cl)cc1,9%[10 µM],2%[9.22 µM],-15%,-3%,-7%
CC(=O)c1sc(NC(=O)COc2ccccc2)nc1C,-79%,0%,-6%,10µM*,22%
O=c1cc(O)cc(/C=C\c2ccc(O)c(O)c2)o1,-33%[1.9 µM],nt,nt,nt,nt
O=C(c1ccc(Cl)c(Cl)c1)c1cc(-c2ccccn2)c(N2CCOCC2)s1,-83%,-4%,?,10µM*,nt
CC(C)(C)c1cc(C(=O)NCc2ccccc2)ccn1,-9%,11µM*,3%[46.1 µM],6%[38.3 µM],9%[57.5 µM]
O=c1cnc2cnc(Nc3ccccc3)nc2n1C1CC1,20µM*,nt,nt,13%,nt
O=C(N/N=C/c1cc(Br)ccc1O)c1ccncc1,-16%[10 µM],-45%[9.22 µM],8%,nt,1%[57.5 µM]
O=c1c(-c2ccc(Cl)cc2)nc2cnc(N3CCOCC3)nc2n1Cc1ccc(F)cc1,-1%,nt,nt,-26%,nt
SMILES,HTT cytoprotect,HttQ103 aggreg,NPSR antagonist,IMPase Li cell,ERK EGF block
Cc1nn(-c2ccccn2)c2c1-c1nc(N)ncc1CC2,-57%,11µM*,-10%[46.1 µM],-14%[38.3 µM],nt
CN1C(=O)C2(C(C#N)=C(N)N(c3cc(Cl)cc(Cl)c3)C3=C2C(=O)CCC3)c2ccccc21 (centres undefined),0%,4%,-10%[46.1 µM],9%[38.3 µM],nt
CCOC(=O)c1c(CSc2ccccc2)n(C)c2cc(Br)c(O)c(CN(C)C)c12,-14%[10 µM],-9%[9.22 µM],32%[7.67 µM],nt,-14%[57.5 µM]
Cc1ccc(-n2c(C)c([N+](=O)[O-])c3ccc(O)cc32)cc1,33%[10 µM],?,7%,nt,-2%[57.5 µM]
Nc1ccccc1C(=O)CC(N)C(=O)O (centres undefined),?,nt,nt,12%,-10%
CCc1nnc(NC(=O)c2cccc(S(=O)(=O)N3CCc4ccccc43)c2)s1,-1%[10 µM],20%,-13%[46.1 µM],-2%[38.3 µM],nt
O=C(NC1=NCCS1)c1cc(-c2ccc(F)cc2)nc2ccccc12,3%[1.9 µM],-30%,15%,-4%,1%
O=C(O)c1cccc(N2C(=O)/C(=C/c3ccc([N+](=O)[O-])cc3)C=C2c2ccccc2)c1,?,-14%,5µM*,-8%,-7%
Nc1ncnc2c1ncn2[C@@H]1O[C@@H](C(=O)NC2CC2)[C@H](O)[C@@H]1O,-22%[1.9 µM],nt,nt,nt,nt
Nc1nc(N)nc(CCCCc2nc(N)nc(N)n2)n1,-17%[10 µM],nt,nt,nt,nt
O=C(C1=C(O)C(=O)N(CCc2ccccc2)C1c1cccnc1)c1ccco1 (centres undefined),-7%,6%,?,4.5µM*,nt
COc1ccccc1N1CCN(C(=O)c2ccc(CSc3ccccc3)cc2)CC1,nt,22µM*,-31%,19%,10%
COc1cc2[nH]c3c(N4CCN(c5ccccn5)CC4)ncnc3c2cc1OC,-165%[0.074 µM],20µM*,?,5%[38.3 µM],nt
CCNc1ncc2nc(-c3ccc(OC)cc3)c(=O)n(CCOC)c2n1,-5%,nt,nt,?,nt
CN1Cc2c(N3CCOCC3)nc3sc(C#N)c(N)c3c2CC1(C)C,-2%[10 µM],-12%[9.22 µM],18%,nt,?
C/C=C/c1ccc(OC(C)[C@@H](O)c2ccc(O)c(OC)c2)c(OC)c1 (some centres undefined),?,nt,nt,15%,5%
CCCCCCCC/C=C\CCCCCCCCN,-8%,0%,nt,nt,nt
